Hits are enriched below; roughly 3.7% of the tested compounds scored in any of these assays.
Anthrax LF prot: blocks Bacillus anthracis lethal factor protease; AID 588501; P15917; inhibition, % at 10 µM; multiplex microsphere protease cleavage assay, LF; 0.12% of 360,000 active
Autofluor counter: counter-screen for toxin protease inhibitors: compound fluorescence; compound autofluorescence counterscreen, microsphere flow cytometry; stronger effect = higher value; fluorescence intensity (no concentration beside the values); 3.1% of 360,000 active; AID 624483; in the data active = fluorescence intensity above about 16000; inconclusive = no clear call, values can overlap the other calls
MazEF act: increases E. coli MazEF RNase cleavage of RNA. P0AE70. FAM/BHQ RNA-DNA oligo cleavage fluorescence, 5 h. activation, % at 20 µM. 0.32% of 350,000 active. AID 504720; in the data active = activation above about 50%
BoNT A protease: blocks Botulinum neurotoxin A light chain protease; multiplex microsphere protease substrate cleavage, flow cytometry; inhibition, % at 10 µM; 0.17% of 360,000 active
BoNT-F LC inh: BoNT F light chain protease inhibition | AID 588497 | 0.22% of 360,000 active | inhibition, % at 10 µM | Multiplex microsphere protease cleavage assay, flow cytometry; in the data active = inhibition above about 35%, passing the limit was not always enough; inconclusive = no clear call, values can overlap the other calls
Of the large screens only hits and unclear results are named; the others gave an inactive call. Rule as the data show it, unless noted: active = inhibition above about 30%; inconclusive = no clear call, values can overlap the other calls; inactive = below that.

O=S(=O)(Cc1ccccc1)CS(=O)(=O)Cc1ccccc1	none
N#Cc1c(NC(=O)c2ccccc2Cl)n(Cc2ccccc2)c2nc3ccccc3nc12	BoNT A protease 31
CCc1ccc(N(C(=O)CCC(=O)Nc2cc(C)on2)C(C(=O)NC(C)(C)C)c2ccc(OC)cc2)cc1 (stereo unspecified)	BoNT-F LC inh 35
C=CCSc1nc2c(cc1C#N)CCC2	Autofluor counter 21788, BoNT A protease inconclusive
Cc1nn(C)cc1C(=O)Nc1cc(Oc2ccc(Cl)cc2)cc([N+](=O)[O-])c1	none
OC(Cc1ccccc1)c1ncc(-c2ccc(Cl)cc2)[nH]1 (stereo unspecified)	none (no result: MazEF act)
CN(C)c1ccc(/C=N/NC(=O)c2nnn(-c3nonc3N)c2COc2ccc(F)cc2)cc1	Anthrax LF prot 32
Cc1onc(-c2ccccc2)c1C(=O)N1CCC(C)(C(=O)O)C1 (stereo unspecified)	none (no result: MazEF act)
CC(=O)Nc1sc2c(c1CN1CCN(c3ccccn3)CC1)CCCC2	Autofluor counter 22350
CCCCCc1nc(-c2nonc2N)no1	none
CCOC(=O)Cn1nnc(-c2ccc(S(C)(=O)=O)cc2)n1	Autofluor counter 23651
CC(C)(C)c1ccc(C(=O)C2CCCN(C(=O)C3CCOCC3)C2)cc1 (stereo unspecified)	MazEF act 73
CCCC(NC(=O)C(C)N1CCN(S(=O)(=O)c2ccccc2)CC1)c1ccccc1 (stereo unspecified)	none (no result: Anthrax LF prot, Autofluor counter, BoNT A protease, BoNT-F LC inh)
NC(=O)c1ccccc1NS(=O)(=O)c1ccccc1	none
Cc1cc(NC(=O)CSc2nc3ccccc3n2CC(=O)N2CC(C)CC(C)C2)no1 (stereo unspecified)	Autofluor counter 23778, BoNT A protease inconclusive
Cc1ccc2c(c1)N(CCC(=O)NCC1COc3ccccc3O1)C(=O)CO2 (stereo unspecified)	Autofluor counter 21396
CCOc1ccc(N/C=C/C(=O)c2ccc(OC)c(OC)c2)cc1	none
O=C(CCc1ccccc1)c1ccc2c(c1)OCCCO2	Autofluor counter 19780, BoNT A protease inconclusive
CCc1cccc(NC(=O)Cn2cccc2)c1	Autofluor counter 23986
Cc1ccccc1-n1sc2cc(F)ccc2c1=O	BoNT A protease 89
Cc1ccc(NC2=NC(c3ccc(F)cc3)n3c(nc(C)cc3=O)N2)c(C)c1 (stereo unspecified)	BoNT-F LC inh inconclusive
O=C(COc1ccc(F)cc1)NCC1CCCO1 (stereo unspecified)	Autofluor counter 24747, BoNT A protease inconclusive
COc1ccc(OC)c(-n2c(-c3cccc(C)c3)n[nH]c2=S)c1	none
Cc1nc2ccccn2c1C(=O)N/N=C/c1cc(C)n(-c2ccc(Br)cc2)c1C	Autofluor counter 23974
Cc1ccc(C2CC(C(F)(F)F)n3nc(C(=O)NCc4ccco4)cc3N2)cc1 (stereo unspecified)	Autofluor counter 24280, BoNT A protease inconclusive
CN(C)Cc1c(C(=O)N/N=C/c2cccc(OCc3ccc(F)cc3)c2)nnn1-c1nonc1N	MazEF act 99
Cc1ccc(NC(=O)C2(C)CCCN(C(C)C)C2)cc1C (stereo unspecified)	none (no result: MazEF act)
CC(C)(C)c1ccc(C(=O)NC(Cc2ccccc2)C(=O)O)cc1 (stereo unspecified)	Autofluor counter 22268 (no result: MazEF act)
COC(=O)c1c(N)nc(C)n1-c1ccc(OC)cc1	none
COc1ccc(S(=O)(=O)N2CCN(C3CCCC(C)C3)CC2)cc1 (stereo unspecified)	none
CCC/C=C/c1ccc(CN2C(C)C(=O)N(Cc3cn(CC4CCCCC4)nn3)CCS2(=O)=O)cc1 (stereo unspecified)	none
COCCNC(=O)C1CCCN(C(=O)/C=C/c2ccccc2)CC1 (stereo unspecified)	none (no result: MazEF act)
CCCCN(C)C(=O)c1sc(=O)n(Cc2ccccc2C#N)c1C	none (no result: MazEF act)
O=C(NC(Cc1ccccc1)C(=O)O)c1ccccc1 (stereo unspecified)	none
CCn1nnnc1-c1ccc(OC)c(S(=O)(=O)NCCc2ccccc2)c1	Autofluor counter 19509, BoNT A protease inconclusive
CCc1nnc(NC(=O)CSc2nnc3ncccn23)s1	Autofluor counter 20884, BoNT A protease inconclusive
O=C(NCCN1CCOCC1)c1cc(-c2ccco2)on1	Autofluor counter 17211
CC(C)CC(=O)N1CCN(Cc2ccccc2Cl)CC1	none
CCOC(=O)c1[nH]c(C)c(C(=O)N2CCN(c3ccc(F)cc3)CC2)c1C	Autofluor counter 21567
Cc1ccc(S(=O)(=O)N2CC3(O)CN(C(=O)OC(C)C)N(C(=O)OC(C)C)CC3(OC(=O)NCC3CCCCC3)C2)cc1 (stereo unspecified)	none
O=C(Nc1cccc(O)c1)c1ccc(Br)c(S(=O)(=O)N2CCCCC2)c1	Autofluor counter 24544
CCc1ccc2c(c1)NC(=O)C2(C)Cc1ccccc1C#N (stereo unspecified)	none (no result: MazEF act)
CCOC(=O)C1=CCN(S(=O)(=O)c2ccccc2F)C1c1cccc(C)c1 (stereo unspecified)	none (no result: MazEF act)
O=C1c2ccccc2C(c2nnnn2-c2ccc3c(c2)OCCO3)N1Cc1cccnc1 (stereo unspecified)	none (no result: MazEF act)
O=C(Nc1ccn(Cc2c(F)c(F)c(F)c(F)c2F)n1)c1ccc(COc2ccccc2Cl)cc1	Autofluor counter 25404
O=C(OCC(=O)N1CCN(C(=O)c2ccco2)CC1)c1cc(-c2cccc(Br)c2)nc2ccccc12	Autofluor counter 24517
N#Cc1ccc(CSc2nnc(COc3ccccc3)n2-c2ccccc2)cc1	Autofluor counter 24330
CCn1c(-c2cc3c(C(F)(F)F)nn(C)c3s2)n[nH]c1=S	Autofluor counter 16651
CCCC(=O)Nc1nc2n(n1)C(c1ccccc1)CC(=O)N2 (stereo unspecified)	Autofluor counter 17011
CCN(CC(=O)NCc1cccs1)C(=O)c1cccc(S(=O)(=O)N(CC)c2ccccc2)c1	none
Cc1ccc(C)n1-c1ccc(-n2cnnn2)cc1	Autofluor counter 16233
CC(C)C[C@H]1CNC(=O)C(=O)N1C[C@H]1CCCN1C[C@H](CC(C)C)N1C[C@H](Cc2ccccc2)N(CCc2ccccc2)C(=O)C1=O	none (no result: MazEF act)
CCCCOC(=O)c1ccc(NS(=O)(=O)c2cc(-c3nnnn3CC)ccc2OC)cc1	none
CSc1ccccc1NC(=O)c1ccco1	Autofluor counter 22329
C=CCNc1nc(C(=O)OCC(=O)c2ccc(Cl)cc2)cs1	none
Cc1cc(C(=O)N2CCCC(C)(C(=O)NS(=O)(=O)C3CC3)C2)nn1C(C)(C)C (stereo unspecified)	none (no result: MazEF act)
O=C(C[C@@H]1C[C@@H]2c3cc(NS(=O)(=O)c4ccc(F)cc4)ccc3O[C@@H]2[C@H](CO)O1)N1CCc2ccccc2C1	none
Cc1cc(C)cc(NC(=O)c2ccc(CSc3nnnn3C)cc2)c1	none
COc1ccc(S(=O)(=O)NCc2cccnc2)cc1NC(=O)c1ccccc1C	none
CCOc1c(Cl)cc(CNc2ccc(N3CCCC3)cc2)cc1OC	none
CSc1ccccc1NC(=O)Nc1cccc(Cl)c1Cl	Autofluor counter 20444
CCOC(=O)N1CCC(NC(=O)CCc2c(C)nc3ncnn3c2C)CC1	Autofluor counter 22017, BoNT A protease inconclusive
COc1cc(C(=O)Nc2ccc(S(=O)(=O)NC(C)(C)C)cc2)cc(OC)c1OC	none
O=C(O)c1ccc(-c2ccccc2)[nH]1	Autofluor counter 22282
CCOC(=O)c1ccc(NC(=O)CN2C(=O)CNC2=O)cc1	Autofluor counter 23272
O=C(Cn1nc(Cl)nc1Cl)c1ccccc1	none
COC(=O)CCCn1cc(CN2CC(N3CCCCC3)CS2(=O)=O)nn1 (stereo unspecified)	none (no result: MazEF act)
